Data reported in PubChem BioAssay (NCI).
About 79,000 compounds went through this panel and 15% of them were active in at least one assay; those are over-represented in the sample as a whole. Values without a mark were called inactive. The source made the active and inactive calls. Rule as the data show it: active = growth inhibition above about 70%; inactive = the rest.

assay: NCI Yeast Anticancer Drug Screen. Data for the rad50 strain (AID 155);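 also: 0% = growth of vehicle-only cultures of the same strain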; conditions: S. cerevisiae rad50 strain growth inhibition; at 50.0 µM; hits give high values
Description: Growth inhibition of yeast strains with defined genetic alterations is measured as a screen for potential anti-cancer activity. Selected strains with alterations in DNA damage repair or cell cycle control were exposed to compounds and growth inhibition was measured relative to vehicle treated controls. The strain used in this assay is rad50

SMILES | growth inhibition
CC(C)(C)c1cc(C2COC(=O)COCCOCC(=O)OCCOCCO2)cc(C(C)(C)C)c1O (stereo not given) | 12.5%
Cc1ccc(COC(=O)c2cccnc2)cc1 | -16.4%
N#C/C=C1\C=CC(O)C(O)C1OC1OC(CO)C(O)C(O)C1O (stereo not given) | 21.6%
O=C1c2cccnc2-c2nccc3ccnc1c23 | 75% (active)
Clc1ccc(C=NCCN=Cc2ccc(Cl)c(Cl)c2)cc1Cl | -14.5%
C1CCCCNCCC1 | -22.8%
C(=NCC1CCC(CN=Cc2ccco2)CC1)c1ccco1 (stereo not given) | -21%
C=CCNC(=O)C(O)C(O)C(=O)NCC=C (stereo not given) | -25.1%
C=C1C2CCC3C4(C)CCCC(C)(C(=O)O)C4CCC3(C2)C1OC(=O)/C(C)=C/C (stereo not given) | 22.4%
COc1ccc(COC(=O)N=[N+]=[N-])cc1 | 19.1%
Cc1nc2c(Cl)c(Cl)ccc2s1 | 3.6%
CCCCCCCCCCCCOc1ccc(C)cc1 | 5.45%
C[N+](C)(CCNC(=O)c1cccc2cc3ccccc3nc12)Cc1ccc([N+](=O)[O-])s1 | -13.4%
N#CC1(c2ccc(Cl)cc2)CCCC1 | -15.3%
CCOc1ccc(Br)cc1/C=N/NS(=O)(=O)c1ccc(C)cc1 | 46.7%
COc1cc(N(CCC#N)CCC#N)ccc1/C(N=Nc1ccc(Cl)cc1)=N/NC(=O)c1cc(Br)ccc1O | 7.6%
Cc1ccc(-c2noc(CC(=O)c3ccc([N+](=O)[O-])cc3)n2)cc1 | 14.4%
O=C(Cc1nc2ccc(C(=O)c3ccccc3)cc2[nH]c1=O)C(=O)Nc1ccccc1[N+](=O)[O-] | 2.75%
Clc1nc(Oc2ccccc2)nc(-c2cn(-c3ccccc3)c3ccccc23)n1 | 2.05%
COC(=O)C/C(=C/C=C1/C(=O)ON=C1C)c1c(C)[nH]oc1=O | -10.9%

SMILES | growth inhibition
Cc1ccc(NC(=S)N(C)C)cc1C | -2.7%
NC(=O)CC1OC(=O)Cc2cc3c(c(O)c21)C(=O)c1c(O)cccc1C3=O (stereo not given) | 1.05%
O=C(O)CSCc1nc2ccccc2[nH]1 | -10.8%
C=C(C)C(=O)OC1CC2(C)OC(=CC2=O)C(C)CC2OC(=O)C(=C)C12 (stereo not given) | 13.1%
O=C(O)COC1CC(=O)N2c3ccccc3C34CCN5C(=O)C(=O)C(CC53)C1C24 (stereo not given) | -1.7%
Clc1ccc(C(c2cccs2)N2CCNCC2)cc1 (stereo not given) | 5.45%
COc1ccc(-c2coc3c4c(ccc3c2=O)OCO4)cc1OC | 3.6%
CC/C(=C\c1cccc([N+](=O)[O-])c1)C(=O)O | -9.65%
COc1ccc(-c2cc(=O)c3c(O)cc(C)cc3o2)cc1OC | -23.9%
N#CCC(=O)OCCCCOC(=O)CC#N | -8.3%
CCCCCCSC[C@H](OC(C)=O)[C@@H](OC(C)=O)[C@@H](OC(C)=O)[C@@H](COC(C)=O)OC(C)=O | -7%
Cc1nc(-[n+]2nc(-c3ccccc3)nn2-c2ccccc2)sc1C | 3.3%
COc1ccccc1N1C(=O)CC(Sc2ccccc2N)C1=O (stereo not given) | -2.4%
COc1cc(/C=N/N2CCCCC2)cc(OC)c1OC | -19%
O=C(O)c1n[nH]nc1Cl | -5.9%
COC(CN(C)CC(OC)OC)OC | -8.75%
COC(=O)C1CCC(=O)N1CN(C(C)=O)c1cccc(O)c1 (stereo not given) | 5.8%
[O-]c1ccccc1/C=N/C(/N=C/c1ccccc1[O-])c1ccccc1O.[O-]c1ccccc1/C=N/C(/N=C/c1ccccc1[O-])c1ccccc1O.[Zr+4] | 0.55%
O=Cc1ccc2c(c1Cl)C(=O)c1ccccc1C2=O | 51%
CC[n+]1c(C)n(Cc2ccc(C(=O)O)cc2)c2cc(F)ccc21 | -10.8%
